In PubChem BioAssay (NCI):
About 79,000 compounds went through this panel and 15% of them were active in at least one assay; those are over-represented in the sample as a whole. Calls of active or inactive are those of the source. No stated cut-off is given here; in the data, active means growth inhibition above about 70%; inactive means the rest.

Key:
[1] = NCI Yeast Anticancer Drug Screen. Data for the mec2-1 strain (AID 157); conditions: S. cerevisiae mec2-1 strain, stronger effect = higher value
Method in brief: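 Readout is yeast growth inhibition, normalised to vehicle-treated controls, in the mec2-1 strain exposed to compound.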

[2] = NCI Yeast Anticancer Drug Screen. Data for the rad14 strain (AID 159);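 further: 0% = growth of vehicle-treated control cultures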; conditions: S. cerevisiae rad14 strain growth inhibition, stronger effect = higher value
Method in brief: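 Readout: yeast growth inhibition, referenced to vehicle-only cultures. Strain bears a defined alteration in DNA damage repair.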

[3] = NCI Yeast Anticancer Drug Screen. Data for the sgs1 mgt1 strain (AID 161);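 further: 0% = growth of cultures given vehicle only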; conditions: S. cerevisiae sgs1 mgt1 strain, stronger effect = higher value
Method in brief: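 Compounds are added to genetically altered yeast, and growth is compared with cultures given vehicle alone to give percent inhibition.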

[4] = NCI Yeast Anticancer Drug Screen. Data for the CLN2oe strain (AID 163);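 further: 0% = growth of vehicle-only control cultures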; conditions: S. cerevisiae CLN2oe strain, stronger effect = higher value
Method in brief: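 Values reflect how much compound exposure reduced yeast growth, referenced to vehicle-exposed cells. Assay organism is a strain with a defined genetic change affecting cell-cycle control.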

[5] = NCI Yeast Anticancer Drug Screen. Data for the cln2 rad14 strain (AID 165);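 further: 0% = growth equal to vehicle treated cultures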; conditions: S. cerevisiae cln2 rad14 strain, stronger effect = higher value
Method in brief: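 Relative to vehicle controls, growth inhibition of compound-treated cln2 rad14 yeast was recorded.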

[6] = NCI Yeast Anticancer Drug Screen. Data for the bub3 strain (AID 167); conditions: S. cerevisiae bub3 mutant strain, stronger effect = higher value
Method in brief: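 Part of a panel of yeast mutants defective in DNA damage repair or cell cycle regulation. Each strain is grown with compound, and inhibition is calculated relative to solvent-treated cultures.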

[7] = NCI Yeast Anticancer Drug Screen. Data for the wt2 strain (AID 169);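 further: 0% = growth of vehicle-treated yeast cultures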; conditions: S. cerevisiae wt2 strain growth inhibition, stronger effect = higher value
Method in brief: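 Values express reduction in yeast growth under compound treatment, referenced to vehicle-treated cells.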

[8] = NCI Yeast Anticancer Drug Screen. Data for the sgs1 strain (AID 173);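 further: 0% = growth of vehicle-only control cultures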; conditions: S. cerevisiae sgs1 mutant, stronger effect = higher value
Method in brief: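 Treat defined-mutant yeast with compound; measure growth; calculate inhibition relative to vehicle-treated cells.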

[9] = NCI Yeast Anticancer Drug Screen. Data for the mlh1 rad18 strain (AID 175); conditions: S. cerevisiae mlh1 rad18 strain growth inhibition, stronger effect = higher value
Method in brief: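 Test agents were incubated with a yeast strain of defined genotype (DNA damage repair defect). Inhibition of growth was derived by comparison with vehicle-exposed cultures.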

[10] = NCI Yeast Anticancer Drug Screen. Data for the rad18 strain (AID 177); conditions: S. cerevisiae rad18 mutant growth inhibition, stronger effect = higher value
Method in brief: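 A genetically defined yeast mutant impaired in DNA damage repair was treated with test compounds, then its growth was measured against cultures receiving vehicle alone.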

[11] = NCI Yeast Anticancer Drug Screen. Data for the rad52 strain (AID 147);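 further: 0% = growth of vehicle-treated control cultures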; conditions: S. cerevisiae rad52 mutant growth inhibition, stronger effect = higher value
Method in brief: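 Screen used a yeast mutant impaired in DNA repair. After compound exposure, growth was measured. Values reflect inhibition compared with vehicle-treated cells.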

[12] = NCI Yeast Anticancer Drug Screen. Data for the wt1 strain (AID 149);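 further: 0% = growth of vehicle-treated wt1 cultures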; conditions: S. cerevisiae wt1 strain (SPY 50644) growth inhibition, stronger effect = higher value
Method in brief: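 The wt1 strain was treated with compounds, and growth was compared with vehicle-treated cultures to give inhibition.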

[13] = NCI Yeast Anticancer Drug Screen. Data for the rad50EPP+ strain (AID 151);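 further: 0% = growth of vehicle-treated control cultures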; conditions: S. cerevisiae rad50 mutant strain, stronger effect = higher value
Method in brief: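 Exposing the rad50EPP+ strain to each compound, growth was compared with vehicle-only cultures to give inhibition.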

[14] = NCI Yeast Anticancer Drug Screen. Data for the mgt1 strain (AID 153); conditions: S. cerevisiae mgt1 mutant growth inhibition, stronger effect = higher value
Method in brief: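 Genetically defined yeast (mgt1) treated with compound; inhibition of growth expressed against vehicle-treated controls.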

[15] = NCI Yeast Anticancer Drug Screen. Data for the rad50 strain (AID 155);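 further: 0% = growth of vehicle-only cultures of the same strain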; conditions: S. cerevisiae rad50 strain growth inhibition, stronger effect = higher value
Method in brief: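 Cells are treated with compound, grown, and their growth is then scored against vehicle-only cultures of the same repair-deficient yeast strain.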

[16] = NCI Yeast Anticancer Drug Screen. Data for the mlh1 strain (AID 171);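 further: 0% = growth of vehicle-treated control cultures of the same strain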; conditions: S. cerevisiae mlh1 strain growth inhibition, stronger effect = higher value
Method in brief: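 Steps: expose the defined-mutant yeast strain to compound; expose a parallel culture to vehicle; measure growth; express compound effect as inhibition relative to the vehicle culture.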

[17] = at 5.0 µM (retest, dose inferred, filed as 0.5)
[18] = at 50.0 µM (retest, dose inferred, filed as 5.0)

Measured: growth inhibition

CCN(CC)C(=S)SC(=S)N(CC)CC
inactive: [1]; [17] 6% | [1]; at 11.0 µM 32% | [1]; [18] 48% | [2]; at 1.2 µM -31% | [2]; at 3.7 µM -4% | [2]; at 11.0 µM 34% | [3]; [17] -9% | [4]; at 1.2 µM 0% | [4]; at 3.7 µM -8% | [4]; at 11.0 µM 18% | [4]; at 33.0 µM 63% | [5]; [17] -15% | [5]; [18] 18% | [5]; at 50.0 µM 40.2% | [6]; at 1.2 µM -25% | [6]; at 3.7 µM -21% | [6]; [17] 0% | [6]; at 11.0 µM -22% | [6]; at 33.0 µM 27% | [6]; [18] 58% | [7]; at 1.2 µM -21% | [7]; at 3.7 µM 32% | [7]; at 11.0 µM 60% | [8]; at 1.2 µM -43% | [8]; at 3.7 µM -18% | [8]; at 11.0 µM 44% | [9]; [17] 14% | [10]; at 1.2 µM -26% | [10]; at 3.7 µM 6% | [10]; at 11.0 µM 53%
active: [1]; at 33.0 µM 97% | [1]; at 50.0 µM 93.7% | [1]; at 100.0 µM 97% | [2]; at 33.0 µM 99% | [2]; at 100.0 µM 98% | [3]; [18] 87% | [3]; at 50.0 µM 92.8% | [4]; at 100.0 µM 98% | [6]; at 50.0 µM 91.4% | [6]; at 100.0 µM 97% | [7]; at 33.0 µM 98% | [7]; at 100.0 µM 99% | [8]; at 33.0 µM 90% | [8]; at 100.0 µM 98% | [9]; [18] 73% | [9]; at 50.0 µM 92% | [10]; at 33.0 µM 95% | [10]; at 100.0 µM 98%

N#[N+]c1c([O-])c2ccccc2c2ccccc12
active: [11]; at 11.0 µM 82% | [11]; at 33.0 µM 97% | [11]; at 100.0 µM 97% | [12]; at 100.0 µM 97% | [13]; at 11.0 µM 84% | [13]; at 33.0 µM 96% | [13]; at 100.0 µM 96% | [14]; at 100.0 µM 97% | [15]; at 11.0 µM 85% | [15]; at 33.0 µM 96% | [15]; at 50.0 µM 92.7% | [15]; at 100.0 µM 96% | [1]; at 100.0 µM 97% | [2]; at 33.0 µM 80% | [2]; at 100.0 µM 97% | [3]; at 50.0 µM 76.2% | [4]; at 100.0 µM 95% | [6]; at 100.0 µM 95% | [16]; at 100.0 µM 97% | [8]; at 33.0 µM 82% | [8]; at 100.0 µM 97% | [9]; at 50.0 µM 86% | [10]; at 11.0 µM 93% | [10]; at 33.0 µM 98% | [10]; at 100.0 µM 96%
inactive: [11]; at 1.2 µM 13% | [11]; at 3.7 µM 23% | [12]; at 1.2 µM 3% | [12]; at 3.7 µM 4% | [12]; at 11.0 µM 15% | [12]; at 33.0 µM 30% | [13]; at 1.2 µM 13% | [13]; at 3.7 µM 32% | [14]; at 1.2 µM 4% | [14]; at 3.7 µM 15% | [14]; at 11.0 µM 23% | [14]; at 33.0 µM 39% | [15]; at 1.2 µM 22% | [15]; at 3.7 µM 46% | [15]; [17] -23% | [15]; [18] 35% | [1]; at 1.2 µM 0% | [1]; at 3.7 µM 0% | [1]; [17] -1% | [1]; at 11.0 µM 7% | [1]; at 33.0 µM 60% | [1]; [18] 36% | [1]; at 50.0 µM 48.6% | [2]; at 1.2 µM 3% | [2]; at 3.7 µM 17% | [2]; at 11.0 µM 25% | [3]; [17] -5% | [3]; [18] 16% | [4]; at 1.2 µM 4% | [4]; at 3.7 µM 8% | [4]; at 11.0 µM 18% | [4]; at 33.0 µM 42% | [5]; [17] -41% | [5]; [18] 2% | [5]; at 50.0 µM 47.5% | [6]; at 1.2 µM 12% | [6]; at 3.7 µM 10% | [6]; [17] -14% | [6]; at 11.0 µM 24% | [6]; at 33.0 µM 54% | [6]; [18] 22% | [6]; at 50.0 µM 44% | [16]; at 1.2 µM -1% | [16]; at 3.7 µM -1% | [16]; at 11.0 µM 20% | [16]; at 33.0 µM 65% | [8]; at 1.2 µM 0% | [8]; at 3.7 µM 4% | [8]; at 11.0 µM 20% | [9]; [17] -29% | [9]; [18] 50% | [10]; at 1.2 µM 30% | [10]; at 3.7 µM 50%

O=C(Cc1ccccc1)NNc1nc(NNC(=O)c2ccncc2)nc(Nc2ccc([N+](=O)[O-])cc2)n1
inactive: [11]; at 1.2 µM 23% | [11]; at 3.7 µM 29% | [11]; at 11.0 µM 68% | [11]; at 33.0 µM 59% | [11]; at 100.0 µM 54% | [12]; at 1.2 µM -81% | [12]; at 3.7 µM 3% | [12]; at 11.0 µM 12% | [12]; at 33.0 µM 19% | [12]; at 100.0 µM 17% | [13]; at 1.2 µM 4% | [13]; at 3.7 µM 10% | [13]; at 11.0 µM 11% | [13]; at 33.0 µM 11% | [13]; at 100.0 µM -3% | [14]; at 1.2 µM 4% | [14]; at 3.7 µM 13% | [14]; at 11.0 µM 52% | [14]; at 33.0 µM 62% | [14]; at 100.0 µM 56% | [15]; at 1.2 µM 2% | [15]; at 3.7 µM 9% | [15]; [17] 8% | [15]; at 11.0 µM 21% | [15]; at 33.0 µM 25% | [15]; [18] 54% | [15]; at 100.0 µM 21% | [1]; at 1.2 µM 3% | [1]; at 3.7 µM 9% | [1]; [17] 3% | [1]; at 11.0 µM 27% | [1]; at 33.0 µM 34% | [1]; [18] 18% | [1]; at 50.0 µM 47% | [1]; at 100.0 µM 23% | [2]; at 1.2 µM -3% | [2]; at 3.7 µM 2% | [2]; at 11.0 µM 12% | [2]; at 33.0 µM 14% | [2]; at 100.0 µM 11% | [3]; [17] 0% | [3]; [18] 41% | [4]; at 1.2 µM -8% | [4]; at 3.7 µM -4% | [4]; at 11.0 µM 8% | [4]; at 33.0 µM 11% | [4]; at 100.0 µM 7% | [5]; [17] 42% | [5]; [18] 3% | [5]; at 50.0 µM 64.3% | [7]; at 1.2 µM -3% | [7]; at 3.7 µM 10% | [7]; at 11.0 µM 41% | [7]; at 33.0 µM 57% | [7]; at 100.0 µM 61% | [16]; at 1.2 µM -3% | [16]; at 3.7 µM 8% | [16]; at 11.0 µM 42% | [16]; at 33.0 µM 58% | [16]; at 100.0 µM 55% | [8]; at 1.2 µM 10% | [8]; at 3.7 µM 32% | [8]; at 11.0 µM 63% | [8]; at 33.0 µM 69% | [8]; at 100.0 µM 64% | [9]; [17] 7% | [9]; [18] 36% | [10]; at 1.2 µM 9% | [10]; at 3.7 µM 26% | [10]; at 11.0 µM 50% | [10]; at 33.0 µM 57% | [10]; at 100.0 µM 49%
active: [15]; at 50.0 µM 71.5% | [3]; at 50.0 µM 87.3% | [9]; at 50.0 µM 86.2%
